VP16 counter: VP16 counterscreen qHTS for inhibitors of ROR gamma transcriptional activity. Drosophila S2 Gal4-VP16 UAS-luciferase, luminescence, 20 h. Potency, µM (series often up to 53.6 µM), for the others: top-dose activity, negative = inhibition, actives largely listed as inhibitors. hit rate 3.5% among 310,000. AID 2546, 2010;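 also: Gal4-VP16 expression switched on by copper sulfate through the metallothionein promoter; nearly all actives have a fitted effect of over 50% in size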
PLK1 PBD block: qHTS for Inhibitors of PLK1-PDB (polo-like kinase 1 - polo-box domain): Primary Screen; hit rate 2.8% among 360,000; Plk1 PBD binding of FITC phosphopeptide, fluorescence polarization; Potency, µM, inactives show max response, negative = inhibition, actives largely listed as inhibitors; Serine/threonine-protein kinase PLK1 (Homo sapiens), P53350; also: series mostly up to about 57 µM; nearly all actives have a fitted effect of over 65% in size
Target sequence (P53350 whole entry, looked up, the tested form may be a part): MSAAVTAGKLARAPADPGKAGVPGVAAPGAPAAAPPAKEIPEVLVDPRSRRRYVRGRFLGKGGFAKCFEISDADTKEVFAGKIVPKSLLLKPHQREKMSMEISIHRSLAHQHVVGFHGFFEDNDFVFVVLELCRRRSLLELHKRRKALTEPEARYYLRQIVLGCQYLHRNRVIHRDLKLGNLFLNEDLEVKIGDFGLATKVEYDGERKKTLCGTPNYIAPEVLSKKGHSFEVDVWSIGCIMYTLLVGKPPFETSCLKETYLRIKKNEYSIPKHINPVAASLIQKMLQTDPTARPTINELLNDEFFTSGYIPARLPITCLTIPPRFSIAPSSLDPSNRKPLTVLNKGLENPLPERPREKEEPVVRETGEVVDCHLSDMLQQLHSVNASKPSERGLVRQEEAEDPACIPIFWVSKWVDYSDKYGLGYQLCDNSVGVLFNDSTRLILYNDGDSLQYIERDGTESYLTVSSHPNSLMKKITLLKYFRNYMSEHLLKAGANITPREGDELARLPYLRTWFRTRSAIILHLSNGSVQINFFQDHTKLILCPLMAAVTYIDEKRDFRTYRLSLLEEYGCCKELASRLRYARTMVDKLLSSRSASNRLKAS
ALDH1A1 inh: qHTS Assay for Inhibitors of Aldehyde Dehydrogenase 1 (ALDH1A1) | Purified ALDH1A1, NADH fluorescence, propionaldehyde substrate | hit rate 7.3% among 220,000 | Potency, µM (highest dose often 75.3 µM), for the others: at the top dose activity, negative = inhibition, most hits filed as inhibitors; active = well fitted inhibition curve with a large enough effect, not every such curve was filed as active; inconclusive = small, poorly fitted or top-dose-only effect, or another doubt; inactive = no such curve, though single readings can be large or run the other way;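 also: plate controls were no enzyme wells and a reference inhibitor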
RORg inh: qHTS for inhibitors of ROR gamma transcriptional activity; Potency, µM (series often up to 53.6 µM), without a hit: at the top dose activity change, negative = inhibition, hits mostly inhibitors; Drosophila S2 Gal4-RORgamma UAS-luciferase reporter, 20 h; hit rate 5.4% among 310,000; Nuclear receptor ROR-gamma (Mus musculus), P51450; also: nearly all actives have a fitted effect of over 60% in size
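Stable Schneider cell line, Gal4 DNA-binding domain fused to ROR gamma, UAS-luciferase. Cmpd 1 hr RT → CuSO4 700 uM final → 20 hr RT → luciferase reagent 10 min → luminescence.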
Sfp inh: qHTS Assay for Inhibitors of Bacillus subtilis Sfp phosphopantetheinyl transferase (PPTase); 4'-phosphopantetheinyl transferase ffp (Bacillus subtilis), Q9F4F7; Biochemical Sfp PPTase activity, qHTS; Potency, µM, for inactives: largest response in the series, negative = inhibition, actives largely listed as inhibitors; hit rate 3.5% among 310,000; AID 1490, 2009;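 also: the enzyme is Sfp with the accession as filed and its product quenches rhodamine fluorescence; 0% = enzyme reaction without inhibitor and -100% = no enzyme wells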
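After 15 min at room temperature with compound, 15 nM Sfp received 5 uM rhodamine-CoA plus 12.5 uM BHQ-2-ybbR (50 mM Hepes pH 7.6, 10 mM MgCl2). Rate came from the fluorescence difference over 30 min, ex 525/em 598 nm.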
Active calls of the source: *; ? = inconclusive; · = not tested or not shown; [ ] = another dose, or the depositor's remark. A selection: hits, their analogues and other compounds. The true share with any hit is near 12%. Unless noted, calls follow the shape of the dose curve; as a rule, active = well fitted curve in the direction sought with a large enough effect; inconclusive = small, poorly fitted or top-dose-only effect, or another doubt; inactive = no such curve, though single readings can be large; an effect the other way counts as inactive or inconclusive. Unless noted, % is scaled to controls: 0 for no effect and ±100 for the full control effect; potency is read from the fitted curve at half-maximal effect.

SMILES	VP16 counter	PLK1 PBD block	ALDH1A1 inh	RORg inh	Sfp inh
CCOc1ccc(NC(=O)CSc2nnc(-c3ccccn3)n2N)cc1	-29%	-10%	11µM*	-25%	4%
CCC(C(=O)NCc1ccccc1OC)n1nc(C)n2c(cc3occc32)c1=O (stereo not drawn)	10%	-2%	0%	6%	11%
Cc1ccc(F)c(S(=O)(=O)NC(=O)C2(C)CCN2C(=O)C/C=C/c2ccccc2)c1 (stereo not drawn)	·	-11%	·	·	·
CCOc1ccccc1N(CC(=O)NCCSCc1ccco1)S(=O)(=O)c1ccccc1	1%	-10%	·	13%	-26%
CCOC(=O)N1CCN(C(=O)COC(=O)c2cc(C)ccc2C)CC1	·	-4%	·	·	·
CC(NC(=O)/C=C/c1ccco1)c1nc2ccccc2n1Cc1cccc(Cl)c1 (stereo not drawn)	11µM*	-22%	14µM*	?	28µM*
O=c1oc2ccccc2c(Nc2ccc3ccccc3c2)c1[N+](=O)[O-]	-15%	-8%	2.2µM*	20%	-8%
CC(C)c1nnc2n1N=C(c1ccc(Cl)cc1)CS2	-11%	-9%	·	20%	-4%
Cc1cc(N2CCCCC2)nc(NCc2ccccc2)n1	?	-3%	?	20µM*	-22%
COC(=O)C1=C(C(=O)OC)[C@]2([C@H]3CC=CCN[C@@H](Cc4ccccc4)C(=O)N3Cc3ccccc3)C=C[C@H]1O2	·	-2%	·	·	·
CN(C)c1ccc(/C=N/N=C2/NC(=O)/C(=C/c3ccc([N+](=O)[O-])cc3)S2)cc1	?	-29%	25µM*	2.8µM*	-17%
O=C(c1cccc(Cl)c1)N1CCN(c2ncnc3c2cnn3-c2ccccc2)CC1	-4%	-17%	7.9µM*	43%	15%
Cc1ccsc1C1C(C#N)=C(N)N(N(C)C)C2=C1C(=O)CCC2 (stereo not drawn)	?	-1%	14µM*	1%	?
CCOc1ccc(N=C2Sc3nc4ccc(C)cc4cc3CN2CCOC)cc1	-6%	-7%	-7%	4%	?
NNC(=O)c1cc(-c2ccco2)[nH]n1	0%	-2%	8%	1%	-5%
CC(C)CO/N=C1/C[C@@H](O)[C@@H](O)[C@@H]2[C@H]3C(=O)N(c4ccc(F)cc4F)C(=O)[C@@H]3CC[C@H]12	-5%[10 µM]	·	5%[13.5 µM]	-8%[10 µM]	-2%
Cc1cc(/C=N/NC(=O)c2cccc([N+](=O)[O-])c2)c(C)n1-c1ccccc1	4.5µM*	-13%	?	3.5µM*	-12%
NS(=O)(=O)c1ccc(N2C(=O)CCCC2=O)cc1	·	1%	·	·	·
CC(C)NC[C@@H](O)COc1ccccc1-n1cccc1	15%	·	-2%	15%	13%
O=C(c1ccc(S(=O)(=O)N2CCc3ccccc3C2)cc1)N1CCCCC1	6%	0%	8%	32%	9%
CC#C[C@@]1(O)CC[C@H]2[C@@H]3CCC4=CC(=O)CCC4=C3[C@H](c3ccc(N(C)C)cc3)C[C@]21C	-10%[17 µM]	·	7%[20.9 µM]	6%[16.9 µM]	11%
CCC(C)n1c(-c2cccc(S(=O)(=O)N(CC)CC)c2)n[nH]c1=S (stereo not drawn)	-24%	-1%	13µM*	?	-7%
O=c1c(CCc2ccccc2)nc2cnc(Oc3ccccc3)nc2n1C[C@H]1CCCO1	-24%	·	?	-10%	-14%
Cc1ccc(S(=O)(=O)NCCCC(=O)N2CCC(C)CC2)cc1	8%	-2%	·	-5%	5%
Cc1cccc(/C=N/n2c(-c3ccco3)n[nH]c2=S)c1	-20%	?	·	?	?
Cc1ccc(NC(=S)NC(=O)c2ccc(F)cc2)cc1S(=O)(=O)Nc1ccccc1Cl	6.3µM*	-19%	13µM*	4.5µM*	15%
CCOC(=O)c1ccc(N=C2SC(C(=O)Nc3ccc(C(=O)O)cc3)CC(=O)N2Cc2cccs2)cc1 (stereo not drawn)	-7%	?	-11%	18%	-12%
COc1cc([C@@H]2Oc3cc([C@H]4Oc5cc(O)cc(O)c5C(=O)[C@H]4O)ccc3O[C@H]2CO)ccc1O	-5%	·	?	1%	-30%
CN1C(=O)/C(=C\C(=O)c2cccs2)c2ccccc21	13µM*	17µM*	?	5.6µM*	45µM*
CC(NC(=O)Cn1ncc(Cl)c(Cl)c1=O)C12CC3CC(CC(C3)C1)C2 (stereo not drawn)	?	?	?	13µM*	-6%
